Assay outcomes: PubChem, National Center for Advancing Translational Sciences (NCATS)
Pf growth 48h – Primary qHTS for delayed death inhibitors of the malarial parasite plastid, 48 hour incubation; P. falciparum luciferase growth in erythrocytes, 48 h; Potency, µM (series often up to 28.7 µM), inactives show top-dose activity change, negative = inhibition, most hits filed as inhibitors; actives 5.9% (n = 310,000); further: on the % scale 0 is the no-effect control and ±100 the full control effect
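Luciferase-expressing P. falciparum in infected erythrocytes (2% hematocrit, 0.1% parasitemia final) in RPMI 1640/0.5% Albumax were exposed to compound for 48 hours at 37 C, 5% CO2; growth read as luminescence.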
NS1 function inh – qHTS Assay for Inhibitors of Influenza NS1 Protein Function; Potency, µM (highest dose often 46.1 µM), for inactives: top-dose activity, positive = more growth; actives 0.4% (n = 270,000); calls by dose curve; further: actives are rising curves; nearly all actives have a fitted effect of over 50% in size
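OD600 was taken as the measure of yeast growth restored by compound in an NS1-expressing S. cerevisiae strain. Cells had been washed out of glucose medium and diluted 1:100 into galactose -URA medium, pH 6.0.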
Vaccinia Venus – qHTS for Stage-Specific Inhibitors of Vaccinia Orthopoxvirus: Venus Reporter Primary qHTS. Vaccinia virus Venus reporter expression, fluorescence. Potency, µM (highest dose often 36.5 µM), without a hit: top-dose activity change, negative = inhibition, hits mostly inhibitors. actives 0.46% (n = 330,000). AID 720580, 2013; calls by dose curve; tested in A549 cells; further: on the % scale 0 is the no-effect control and ±100 the full control effect; nearly all actives have a fitted effect of over 30% in size
Vaccinia mCherry – qHTS for Stage-Specific Inhibitors of Vaccinia Orthopoxvirus: mCherry Reporter Primary qHTS. actives 0.63% (n = 310,000). Potency, µM (series often up to 36.5 µM), for the others: at the top dose activity change, negative = inhibition, hits mostly inhibitors. Vaccinia virus mCherry reporter infection, fluorescence; calls by dose curve; tested in A549 cells; further: on the % scale 0 is the no-effect control and ±100 the full control effect; nearly all actives have a fitted effect of over 35% in size
HCV inh – qHTS Assay for Inhibitors of Hepatitis C Virus (HCV) | Potency, µM (doses to about 41.8 µM), for inactives: at the highest dose activity change, negative = inhibition, usual class: inhibitors | AID 651820, 2012 | Huh7.5.1 HCVcc-Cre infection, luciferase reporter, 44 h | actives 3.4% (n = 340,000); further: on the % scale 0 is the no-effect control and ±100 the full control effect
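After 44 h co-culture of compound, cells and HCVcc-Cre (~0.5 moi), substrate is added for 15 min at room temperature and luciferase measured over 15 sec. Cells were seeded at 1,000/well and pre-cultured 4 h.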
Pf growth 96h – Primary qHTS for delayed death inhibitors of the malarial parasite plastid, 96 hour incubation; P. falciparum luciferase reporter growth, 96 h; Potency, µM (titrated, usually from 28.7 µM), for inactives: at the top dose activity change, negative = inhibition, usual class: inhibitors; actives 6.9% (n = 320,000); AID 504834, 2011; further: on the % scale 0 is the no-effect control and ±100 the full control effect
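Two-generation exposure (96 h) targets delayed-death phenotype. Reporter parasites carrying integrated firefly luciferase, in red cells at 2% hematocrit and 0.05% parasitemia final, kept at 37 C, 5% CO2; luminescence loss indicates inhibition.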
Numbers without * were called inactive; i = inactive; u = inconclusive; x = no result shown; [ ] = another dose, or the depositor's remark. Sampled rows, rich in hits. Any-hit rate of the full collection: about 11%. Unless noted, the call rests on the fitted dose curve; in most records, active means well fitted inhibition curve with a large enough effect; inconclusive means small, poorly fitted or top-dose-only effect, or another doubt; inactive means no such curve, though single readings can be large or run the other way. Potency means the concentration at half of the fitted maximal effect.

SMILES	Pf growth 48h	NS1 function inh	Vaccinia Venus	Vaccinia mCherry	HCV inh	Pf growth 96h
COc1ccc(N2CCN(C(=O)C3CCCN(S(=O)(=O)c4ccc(C)cc4)C3)CC2)cc1 (stereo not drawn)	u	0%	3%	-6%	2.5µM*	35%
CN(C)c1ccc(/C=N/n2c(-c3ccccc3Br)n[nH]c2=S)cc1	18%	15%	14%	i	1%	23%
CS(=O)(=O)N1CCN(C(=O)NC2CCCCC2)CC1	8%	1%	-13%	-17%	6%	u
Cc1cccc(N2CCN(C(=O)CCC(=O)NNc3nc4ccccc4c4nc(C)nn34)CC2C)c1 (stereo not drawn)	x	x	-4%	-12%	x	x
O=C(CNC(=O)OCc1ccccc1)Nc1ccc(Br)cc1C(=O)c1ccccc1Cl	u	6%	-25%	-6%	8.9µM*	u
Cc1ccc(S(=O)(=O)/N=C2\C=C(Nc3cccc(C(=O)O)c3)C(=O)c3ccccc32)c(C)c1	1.7µM*	12%	-24%	-13%	10%	19%
CC(C)C[C@@H]1NC(=O)[C@H](Cc2ccc(O)cc2)NC(=O)c2cc([N+](=O)[O-])cc(I)c2NCCC[C@@H](C(N)=O)NC1=O	u	u	-5%	-13%	-6%[8.37 µM]	10µM*
CCOc1ccc(-n2c(SCc3ccc(C(=O)OC)o3)nc3c(c2=O)SCC3)cc1	u	-54%	x	x	u	x
COC(=O)C1=C(c2ccc(S(C)(=O)=O)cc2)C[C@@H]2CC[C@H]1N2C(=O)NC1CCCCC1	x	x	-9%	i	5%	x
CCc1ccc(S(=O)(=O)/N=C2\C=C(Nc3ccc(C(=O)O)cc3)C(=O)c3ccccc32)cc1	2.3µM*	-2%	-6%	u	u	3.7µM*
Cc1cc(/C=C2\SC(=O)N(C)C2=O)c(C)n1-c1ccc(O)cc1	280%	-103%	x	x	u	275%
O=C(NCC(=O)N(Cc1ccc(F)cc1)C(C(=O)NC1CCCC1)c1ccco1)c1ccco1 (stereo not drawn)	-22%	0%	-9%	-14%	u	x
CN(C(=O)c1ccc(OC2CCN(CCc3ccccc3)CC2)cc1)C1CCOCC1	-2%	3%	x	x	15%	9.3µM*
CCOc1ccc(S(=O)(=O)N2CCCCC2)cc1NC(=O)C1CCC1	1%	x	-24%	-6%	-15%	0%
NN1C(=O)/C(=C2/Sc3ccccc3N2CCCS(=O)(=O)O)SC1=S	9%	3%	x	x	9%	0%
O=[N+]([O-])c1ccc(N2CCNCC2)cc1N1CCCCC1	-5%	3%	x	x	10µM*	-20%
Clc1ccc(C(Cn2ccnc2)OCc2c(Cl)cccc2Cl)c(Cl)c1 (stereo not drawn)	2.3µM*	x	-24%	-11%	-17%	2.9µM*
CN(C)[C@@H]1C(=O)C(C(N)=O)=C(O)[C@@]2(O)C(=O)C3=C(O)c4c(O)ccc(Cl)c4[C@@](C)(O)C3C[C@@H]12 (stereo partly drawn)	-24%	6%	u	u	-20%[8.37 µM]	u
COc1ccc(N2CCN(Cc3cc(=O)oc4c3ccc3ccccc34)CC2)cc1	-16%	-1%	x	x	x	12µM*
Clc1ccc(C(Cn2ccnc2)OCc2csc3c(Cl)cccc23)c(Cl)c1 (stereo not drawn)	1µM*	x	-26%	-13%	13µM*	2.6µM*
CCC1=C(OC(=O)N(CC)CC)N2C(=O)OC(=NCC(=O)OC)[C@]2(C)[C@H]2C1=CC[C@H]1C(=O)N(C)C(=O)[C@H]12	31%	0%	-15%	i	14%	54%
COc1ccc(OC)c(S(=O)(=O)N2CCC(C(=O)Nc3cccc(C)c3)CC2)c1	x	1%	-23%	-28%	-14%	u
S=C(NCCc1ccccc1)Nc1ccc(Nc2ccccc2)cc1	u	-31%	-16%	-21%	11µM*	-3%
O=C1c2cnccc2CN1Cc1ccccc1	41%	1%	x	x	4%	3.3µM*
COc1ccccc1N1CCN(CCc2c[nH]c3cc4c(cc23)OCO4)CC1	x	x	-23%	-6%	u	x
SMILES	Pf growth 48h	NS1 function inh	Vaccinia Venus	Vaccinia mCherry	HCV inh	Pf growth 96h
Cc1ccc(C2C3=C(CC(C)(C)CC3=O)N=C3c4ccccc4C(=O)C32)cc1 (stereo not drawn)	8.3µM*	u	-27%	u	u	17%
OC(Cn1ccnc1)c1ccc(Cl)cc1Cl (stereo not drawn)	10µM*	-44%	-16%	-14%[1.46 µM]	9%	9.3µM*
CC1CN=C(Nc2ccc(N(C)C)cc2)S1 (stereo not drawn)	17%	3%	-11%	-17%	-10%	2.1µM*
Nc1cc(S(=O)(=O)Nc2ccc(Cl)cc2)ccc1N1CCOCC1	13%	6%	-13%	u	u	1%
CCNC(=S)N1CCN(C(=O)C(Cc2ccccc2)NC(C)=O)CC1 (stereo not drawn)	54%	x	x	x	4%	10µM*
CC1CCCC(C)N1CC(O)COC1CCC(C(C)(C)C)CC1 (stereo not drawn)	10µM*	-26%	x	x	13µM*	81%
C#Cc1ccc(NC(=O)C2(C)CCN2C(=O)c2ccccc2CCc2ccccc2)cc1 (stereo not drawn)	x	x	-12%	i	x	x
Cc1ccc(N=C(NOCc2ccc(Cl)cc2Cl)c2nonc2N)c(C)c1	x	12%	-11%	-4%	-39%	12µM*
O=C(NS(=O)(=O)Oc1ccc(F)cc1F)OC[C@@H]1CCCN2CCCCC12 (stereo partly drawn)	31%	-16%	0%	-6%	-5%	14%
COc1ccc(NC(=O)c2cc(-c3ccc(O)cc3)on2)cc1OC	x	-11%	x	x	x	x
Cc1cccc(-c2nc(C#N)c(N3CCC(C)CC3)o2)c1	33%	2%	-3%	-8%	5%	27%
CCN(CC)C1CCN(C(=O)c2ccc(OC3CCN(CCc4ccccc4)CC3)cc2)C1 (stereo not drawn)	u	3%	x	x	7.1µM*	33%
Cc1cc(N)ccc1N1CCCC1	0.47µM*	6%	-4%	-8%	-9%	0.41µM*
O=S(=O)(Nc1ccc2c(c1)nc1n2CCN(Cc2ccccc2)C1)c1ccc(Cl)cc1	9.3µM*	8%	x	x	11µM*	38%
COc1ccc(NC(=O)/C=C/c2ccc(S(=O)(=O)N3CCOCC3)cc2)cc1	-11%	x	x	x	-4%	-28%
S=c1[nH]c2cc(-c3ccccc3)ccc2o1	32%	-101%	-10%	-4%	4%	42%
O=C(CCN1CCc2ccccc2C1)Nc1cccc(F)c1	2%	-8%	x	x	-15%	4.1µM*
COc1ccc2[nH]c(C)c(CCNCc3cc(OC)c(OC)c(OC)c3)c2c1	u	x	5%	-8%	u	52%
Cc1[nH]nc2c1C1(C(=O)N(Cc3ccc(Cl)cc3)c3ccccc31)C(C#N)=C(N)O2 (stereo not drawn)	13µM*	-54%	-20%	-14%	-7%	34%
O=C(Nc1ccc2c(c1)OCO2)C1CCCN1C(=O)NCc1ccccc1 (stereo not drawn)	8%	2%	x	x	7%	u
COc1cccc(-c2sc3ccc(OC)cc3c2C#CC(C)(C)O)c1	u	x	u	u	7.1µM*	u
Cc1ccc(S(=O)(=O)CCC(=O)OCC(=O)NC2CCS(=O)(=O)C2)cc1 (stereo not drawn)	0%	x	-9%	-12%	6%	4%
